HCV inh – HCV inhibition; Huh7.5.1 HCVcc-Cre infection, luciferase reporter, 44 h; Potency, µM (titrated, usually from 41.8 µM), for the others: at the highest dose activity change, negative = inhibition, most hits filed as inhibitors; 340,000 compounds, 3.4% hits; AID 651820
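After 44 h co-culture of compound, cells and HCVcc-Cre (~0.5 moi), substrate is added for 15 min at room temperature and luciferase measured over 15 sec. Cells were seeded at 1,000/well and pre-cultured 4 h.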
AMA1 RON2 block – AMA1-RON2 (P. falciparum) interaction inhibition; AID 720542; 360,000 compounds, 0.2% hits; Potency, µM (titrated, usually from 58.2 µM), inactives show at the top dose activity change, negative = inhibition, hits mostly inhibitors; AlphaScreen AMA1-biotinylated RON2 peptide binding;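 further: 0% = vehicle wells and -100% = peptide control; nearly all actives have a fitted effect of over 45% in size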
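AMA1 (3D7) with his tag at 25 nM final met compounds first, then biotinylated RON2 peptide at 25 nM; detection used donor plus acceptor beads, 10 µg/mL apiece, read by AlphaScreen after 30 min at room temperature.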
Pf growth 96h – P. falciparum growth inhibition at 96 hour, primary screen for plastid delayed-death inhibitors; P. falciparum luciferase reporter growth, 96 h; Potency, µM (titrated, usually from 28.7 µM), inactives show at the highest dose activity change, negative = inhibition, most hits filed as inhibitors; 320,000 compounds, 6.9% hits; AID 504834
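Infected RBCs, 2% Hct / 0.05% parasitemia final; luciferase-reporter P. falciparum; cpd 96 h, 37 C, 5% CO2; luciferase detection reagent; luminescence.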
Pf growth 48h – inhibits P. falciparum growth in the first generation, 48 h | P. falciparum luciferase growth in erythrocytes, 48 h | Potency, µM (highest dose often 28.7 µM), without a hit: at the highest dose activity change, negative = inhibition, usual class: inhibitors | 310,000 compounds, 5.9% hits | AID 504832
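Here the parasites carry a stable luciferase gene and grow inside erythrocytes in Albumax-based RPMI medium with compound for one erythrocytic cycle. Activity is scored as loss of luminescent signal.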
AmpC inh detg – AmpC beta-lactamase inhibition with detergent present. AmpC hydrolysis of nitrocefin, absorbance 480 nm, 0.01% Triton. Potency, µM (top dose mostly 114 µM), for inactives: at the top dose activity change, negative = inhibition, usual class: inhibitors. 370,000 compounds, 0.041% hits. AID 485294;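 further: 0% = no-compound wells and -100% = no-enzyme wells; nearly all actives have a fitted effect of over 25% in size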
Target sequence (P00811 whole entry, looked up): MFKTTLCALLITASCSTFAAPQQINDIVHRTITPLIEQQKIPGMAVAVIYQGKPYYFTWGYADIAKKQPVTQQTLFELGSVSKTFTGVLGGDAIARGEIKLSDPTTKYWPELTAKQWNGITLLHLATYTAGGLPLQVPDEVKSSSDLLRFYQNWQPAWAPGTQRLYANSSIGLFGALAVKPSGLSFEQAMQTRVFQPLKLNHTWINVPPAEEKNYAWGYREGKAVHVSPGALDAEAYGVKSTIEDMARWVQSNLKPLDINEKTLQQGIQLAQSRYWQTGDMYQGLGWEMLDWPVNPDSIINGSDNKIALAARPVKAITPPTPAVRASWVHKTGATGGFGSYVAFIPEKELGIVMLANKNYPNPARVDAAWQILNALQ
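20 mM phosphate pH 7.0 + 0.01% (detergent screen) or 0.0001% Triton X-100; 5.3 nM AmpC reagent; cpd preinc 15 min RT; nitrocefin (800 uM stock) to start; A480 q20 s × 4 min; Activity was normalised to no-enzyme and no-compound control wells.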
AmpC inh no detg – AmpC beta-lactamase inhibition without detergent | Potency, µM (titrated, usually from 57.1 µM), for the others: at the highest dose activity change, negative = inhibition, actives largely listed as inhibitors | AmpC nitrocefin hydrolysis, absorbance 480 nm, 0.0001% Triton | P00811 | AID 485341 | 330,000 compounds, 0.52% hits;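 further: plate controls were no compound for no effect and no enzyme for full effect; nearly all actives have a fitted effect of over 20% in size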
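20 mM phosphate pH 7.0 + 0.01% (detergent screen) or 0.0001% Triton X-100; 5.3 nM AmpC reagent; cpd preinc 15 min RT; nitrocefin (800 uM stock) to start; A480 q20 s × 4 min; Activity was normalised to no-enzyme and no-compound control wells.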
* hit, by the source's call; ? = inconclusive; · = no result given; [ ] = another dose, or the depositor's remark. Hits are enriched below; roughly 11% of the tested compounds scored in any of these assays. The call rests on the fitted dose curve; in most records, active means well fitted curve in the direction sought with a large enough effect; inconclusive means small, poorly fitted or top-dose-only effect, or another doubt; inactive means no such curve, though single readings can be large; an effect the other way counts as inactive or inconclusive. Unless noted, on the % scale 0 is the no-effect control and ±100 the full control effect; potency means the concentration at half of the fitted maximal effect.

SMILES	HCV inh	AMA1 RON2 block	Pf growth 96h	Pf growth 48h	AmpC inh detg	AmpC inh no detg
CCOC(=O)Cc1csc(NC(=O)c2ccc([N+](=O)[O-])cc2[N+](=O)[O-])n1	-10.3%	-4.5%	?	0.2%	0.0%	-31.5%
Oc1ccc(/C=N/Nc2ccnc3cc(Cl)ccc23)cc1O	?	2.3%	0.738µM*	0.657µM*	-7.6%	11.2µM*
CCN(CC)c1ccc2ccc(=O)oc2c1	-24.2%	77.0%	9.28µM*	-34.3%	-0.8%	-16.7%
O=C(CC1CC2CCC1C2)Nc1nc(-c2ccccn2)cs1 (centres undefined)	?	83.3%	4.65µM*	2.62µM*	-10.3%	-41.5%
COCCCNC(=S)Nc1cc2oc3ccccc3c2cc1OC	8.91µM*	15.5%	?	?	4.2%	61.7%
COc1ccc(NC(=O)CSC2=Nc3ccccc3C3=NC(CC(=O)NCc4ccc5c(c4)OCO5)C(=O)N23)cc1 (centres undefined)	·	·	·	·	1.5%	·
CCCSc1ncc(Cl)c(C(=O)Nc2ccc(OC)cc2OC)n1	·	·	·	·	-5.9%	·
COc1ccc(NC(=S)N(CCc2c(C)[nH]c3ccc(C)cc23)Cc2ccco2)cc1	?	20.4%	?	-9.9%	?	17.8µM*
O=C(COC(=O)c1ccc(O)cc1)c1ccc(S(=O)(=O)N2CCCCC2)cc1	?	4.2%[11.6 µM]	?	2.94µM*	-1.8%	-35.5%
COc1cc2c(cc1NC(=O)Nc1ccccc1)oc1ccccc12	5.01µM*	-5.8%	28.3%	-10.5%	-4.9%	-23.4%
Oc1ccc2c3c1OC1c4[nH]c5ccccc5c4C[C@@]4(O)C(C2)N(CC2CC2)CC[C@]314 (some centres undefined)	?	-5.7%	·	·	·	-17.5%
O=[N+]([O-])c1ccc(/C=N/N2CCN(Cc3ccccc3)CC2)cc1	?	25.1µM*	-25.9%	13.6%	-1.5%	-12.0%
CCn1c(CNC(=O)C23CC4CC(CC(C4)C2)C3)nnc1SCC(=O)Nc1nnc(C)s1	12.1%	-0.8%	7.38µM*	·	-5.4%	-10.3%
O=C(NCCc1nc2ccccc2[nH]1)c1cccc(Br)c1	?	-1.5%	7.5%	-7.9%	0.3%	1.4%[2.29 µM]
COc1ccc2[nH]cc(CCN=C3SCC(=O)N3C)c2c1	-7.7%	6.8%	11.7µM*	·	-10.4%	1.0%
NNC(=O)CSc1c(-c2ccccc2)c2cc(Cl)ccc2[nH]c1=O	13.0%	61.8%	13.1µM*	?	-6.8%	2.8%
C#CC(c1ccccc1)(c1ccccc1)n1ccnc1	·	-5.4%	·	·	·	·
O=C(NCCNC(=O)c1cc(OCC(F)(F)F)ccc1OCC(F)(F)F)Nc1ccccc1	?	11.8%	?	30.7%	-11.9%	2.5%
CSc1nnc2n(-c3cccc(C)c3)c(=O)c3c4c(sc3n12)CCCC4	·	·	·	·	17.0%	·
Cc1ccc(OCC(=O)Nc2ccccc2N2CCCC2)c(C)c1	?	?	10.8%[5.75 µM]	11.7µM*	-0.9%	-19.3%
Cc1cc(C)c(OCC(=O)Nc2nc(-c3ccccn3)cs2)c(C)c1	3.98µM*	33.3%	?	8.28µM*	0.8%	-36.4%
Cc1cccc2cc(C(c3nnnn3CC3CCCO3)N3CCCc4ccccc43)c(=O)[nH]c12 (centres undefined)	-8.0%	-3.5%	-18.7%	9.28µM*	?	15.3%
CCN1C(=O)N[C@@H](CCc2ccccc2)[C@H](C(=O)OC)[C@H]1C	-2.9%[8.37 µM]	-5.2%	·	·	·	·
O=C(NCc1ccco1)C(=O)c1c[nH]c2ccccc12	15.9%	0.0%	25.4%	19.0%	-2.4%	-24.0%
CCCCOc1cccc(C(=O)N(Cc2ccc(Br)o2)C2CCS(=O)(=O)C2)c1 (centres undefined)	·	·	·	·	16.5%	·
SMILES	HCV inh	AMA1 RON2 block	Pf growth 96h	Pf growth 48h	AmpC inh detg	AmpC inh no detg
O=C(Nc1cccc(Cl)c1)Nc1sccc1-c1nc2ccccc2s1	?	6.1%	?	?	6.2%	?
CCCCNC(=O)c1c(N)n(/N=C/c2ccccn2)c2nc3ccccc3nc12	·	·	1.47µM*	24.7%	-0.1%	-14.4%
C[C@H]1O[C@@H](OC2CC[C@]3(C=O)[C@H]4CC[C@]5(C)[C@@H](C6=CC(=O)OC6)CC[C@]5(O)[C@@H]4CC[C@]3(O)C2)CC2OC(C)(C)OC21 (some centres undefined)	1µM*	-5.7%	?	·	-7.3%	123.9%
COc1ccc(NC(=O)CCOc2ccc(C)cc2)cc1S(=O)(=O)N1CCOCC1	-28.8%	-1.4%[11.6 µM]	?	-21.6%	-4.9%	-1.5%
COc1cccc(C(=O)/C=C/c2ccc(N3CCCCC3)c([N+](=O)[O-])c2)c1	?	5.01µM*	-77.2%	?	-3.8%	-28.2%
CCC(=O)N1CCc2cc(S(=O)(=O)CCC(=O)N3CCN(c4ccc(F)cc4)CC3)ccc21	-9.2%	1.7%	1.04µM*	-19.4%	-12.9%	98.5%
COc1ccc2c(c1)c1c(c(=O)n(-c3cccc(C)c3)c(=O)n1CC(=O)NCC1CCCO1)n2C (centres undefined)	·	·	·	·	4.0%	·
O=C(C1COc2ccccc2O1)N1CCN(c2ccccc2F)CC1 (centres undefined)	-9.0%	-1.4%	?	11.7µM*	?	-10.6%
O=C(Nc1ccc(C(=O)N2CCOCC2)cc1)c1cc(-c2cccnc2)nc2ccc(Cl)cc12	7.94µM*	1.3%	-5.0%	?	-8.6%	190.1%
O=C(Nc1ccc(S(=O)(=O)N2CCCCC2c2cccnc2)cc1)c1ccc(Br)cc1 (centres undefined)	·	·	·	·	6.6%	·
CCc1c(C)[nH]c2ccc(OC)cc2c1=S	-13.9%	-15.2%	?	?	4.6%	-4.9%
COC(=O)C(CC(C)C)NC(=O)/C=C/c1ccc(Cl)cc1 (centres undefined)	3.6%	13.0%	53.6%[5.75 µM]	?	-7.6%	-18.4%
O=C(Nc1nn[nH]n1)c1cc(-c2ccc(Cl)c(Cl)c2Cl)nc2ccccc12	4.5%	29.0%	2.33µM*	-3.6%	-5.3%	-4.5%
O=C(CNC(=O)c1ccccc1F)N/N=C/c1cc(Br)ccc1OC(=O)/C=C/c1ccco1	6.31µM*	28.8%	?	10.4µM*	-4.4%	-18.5%
COc1ccc(NC(=O)c2cccc(NC(=O)c3ccccc3)c2)c(OC)c1	-23.7%	-9.2%	10.4µM*	-25.0%	?	-38.9%
Cc1cc(=O)oc2c(C)c(OCC(=O)Nc3cccnc3)ccc12	-15.7%	1.9%	-23.8%	?	-9.6%	-6.7%
COc1ccc(O)c(CN2CCCC(N3CCN(c4ccccc4OC)CC3)C2)c1 (centres undefined)	-15.8%	4.0%	0.0%	?	1.1%	-7.3%
